Screening results (PubChem BioAssay)
The list is not random: actives were taken first. Their share in the collection is about 32%.
CYP2C19 activ: cytochrome P450 2C19 (human) activation; recombinant CYP2C19, luciferin-H EGE luminescence; active compounds read high; 0 = fully inhibited enzyme, 1 = untreated enzyme; AID 1025; activation factor at 5 µM; 96,000 tested, under 10 active;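 active means activation factor of at least 2 at 5 µM in the primary screen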
PostGolgi ctrl: inhibits growth of the yeast control strain; efflux-deficient yeast background strain, growth absorbance A615, 16 h; inhibition, % at 10 µM; 5% of 98,000 active; AID 738
PostGolgi yeast: growth inhibition of a yeast mutant, post-Golgi transport screen | AID 739 | post-Golgi transport phenotypic cell assay | 0.9% of 98,000 active | inhibition, % at 10 µM;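 further: yeast cells grown in 1536-well plates; yeast grown about 18 h at 30C before absorbance read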
CYP2C19 inhib: inhibitors of human CYP2C19; AID 778; inhibition, % at 5 µM; P33261; CYP2C19 Supersomes, luciferin-H EGE luminescence, 30 min; 21% of 96,000 active;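 active means CYP2C19 inhibition above a set limit at 5 µM in the primary screen, cut at about 50% in these data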
CYP2C9 activ: CYP2C9 (human) activation; P11712; recombinant CYP2C9, luciferin-H conversion, luminescence; active compounds read high; factor 1 = untreated enzyme, 0 = blocked; activation factor at 5 µM; 1.4% of 96,000 active; AID 1024;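 active means activation factor of 2 or more for CYP2C9 at a 5 µM dose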
Target sequence (P11712 whole entry, looked up): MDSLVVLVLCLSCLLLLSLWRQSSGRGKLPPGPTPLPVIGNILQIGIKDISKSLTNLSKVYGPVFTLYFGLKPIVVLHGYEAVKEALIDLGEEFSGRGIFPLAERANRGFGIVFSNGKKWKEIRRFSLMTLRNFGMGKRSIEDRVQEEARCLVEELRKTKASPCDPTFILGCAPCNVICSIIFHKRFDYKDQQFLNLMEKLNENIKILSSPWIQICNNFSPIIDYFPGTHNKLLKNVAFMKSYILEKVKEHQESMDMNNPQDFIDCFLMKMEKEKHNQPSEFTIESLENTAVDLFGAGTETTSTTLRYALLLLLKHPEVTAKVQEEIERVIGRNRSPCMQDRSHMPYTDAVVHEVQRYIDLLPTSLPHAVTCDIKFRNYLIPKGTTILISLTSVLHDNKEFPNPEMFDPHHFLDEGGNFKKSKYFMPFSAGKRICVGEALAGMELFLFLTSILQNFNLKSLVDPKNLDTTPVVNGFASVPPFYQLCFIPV
CYP2C9 inh: inhibitors of human CYP2C9. 20% of 96,000 active. CYP2C9 Supersomes, luciferin-H conversion, luminescence. inhibition, % at 5 µM. P11712. AID 777;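 active means blocking of liver enzyme CYP2C9 beyond about 50% at 5 µM, limit read from the data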
Numbers stand for hits. Unless noted, no stated cut-off is given here; in the data, active means inhibition above about 30%; inactive means the rest.

How did O=C(CN(C(=O)CCC(=O)Nc1nccs1)c1cccc(F)c1)NCC1CCCO1 (stereo not given) do in these assays?
CYP2C19 activ: inactive; PostGolgi ctrl: inactive; PostGolgi yeast: inactive; CYP2C19 inhib: inactive; CYP2C9 activ: inactive; CYP2C9 inh: inactive

What do the screens show for `Cc1ccc(N2C(=O)CC3(CC4C=CC3C4)C2=O)cc1` (stereo not given)?
CYP2C19 activ: inactive; PostGolgi ctrl: inactive; PostGolgi yeast: inactive; CYP2C19 inhib: inactive; CYP2C9 activ: inactive; CYP2C9 inh: 81

Results for CCCCn1c(=O)[nH]c(=O)c2c1nc(-c1ccsc1)n2Cc1ccccc1 ?
CYP2C19 activ: inactive; PostGolgi ctrl: 31; PostGolgi yeast: inactive; CYP2C19 inhib: inactive; CYP2C9 activ: inactive; CYP2C9 inh: inactive

What do the screens show for `CC(C)(C)NC(=O)C(Cc1ccccc1)NS(=O)(=O)c1cccc2nsnc12` (stereo not given)?
CYP2C19 activ: inactive; PostGolgi ctrl: inactive; PostGolgi yeast: inactive; CYP2C19 inhib: inactive; CYP2C9 activ: inactive; CYP2C9 inh: inactive

Results for O=c1cc(C(Cl)(Cl)Cl)oc2c1ccc1ccccc12 ?
CYP2C19 activ: inactive; PostGolgi ctrl: 53; PostGolgi yeast: inactive; CYP2C19 inhib: 56; CYP2C9 activ: inactive; CYP2C9 inh: 65

What do the screens show for `Cc1ccc(C)c2[nH]c(=O)c(CN(CC3CCCO3)S(=O)(=O)c3ccc4c(c3)OCCO4)cc12` (stereo not given)?
CYP2C19 activ: inactive; PostGolgi ctrl: inactive; PostGolgi yeast: inactive; CYP2C19 inhib: inactive; CYP2C9 activ: inactive; CYP2C9 inh: 61

How did Cc1ccc(C(=O)COC(=O)c2cc(Cl)nc3ccccc23)cc1 do in these assays?
CYP2C19 activ: inactive; PostGolgi ctrl: inactive; PostGolgi yeast: inactive; CYP2C19 inhib: 65.0; CYP2C9 activ: inactive; CYP2C9 inh: inactive

Results for COc1ccc(C2C(C#N)=C(N)Oc3cc(C)n(Cc4ccco4)c(=O)c32)cc1 (stereo not given) ?
CYP2C19 activ: inactive; PostGolgi ctrl: inactive; PostGolgi yeast: inactive; CYP2C19 inhib: inactive; CYP2C9 activ: inactive; CYP2C9 inh: 68

Results for CCCCOc1ccc(-c2nnn(C(C)(C)C(=O)OC)n2)cc1 ?
CYP2C19 activ: inactive; PostGolgi ctrl: inactive; PostGolgi yeast: inactive; CYP2C19 inhib: inactive; CYP2C9 activ: inactive; CYP2C9 inh: 57

Results for O=C(Nc1ccc(Cl)cc1F)C1CCN(S(=O)(=O)c2cccnc2)CC1 ?
CYP2C19 activ: inactive; PostGolgi ctrl: inactive; PostGolgi yeast: inactive; CYP2C19 inhib: inactive; CYP2C9 activ: inactive; CYP2C9 inh: inactive

What do the screens show for `CCOC(=O)CC(=O)CSc1nnc2c(n1)[nH]c1ccccc12`?
CYP2C19 activ: inactive; PostGolgi ctrl: 45.0; PostGolgi yeast: inactive; CYP2C19 inhib: inactive; CYP2C9 activ: inactive; CYP2C9 inh: inactive

What do the screens show for `Nn1c(Cc2cccc3ccccc23)nnc1SCn1nnc2ccccc2c1=O`?
CYP2C19 activ: inactive; PostGolgi ctrl: inactive; PostGolgi yeast: inactive; CYP2C19 inhib: inactive; CYP2C9 activ: inactive; CYP2C9 inh: inactive

How did O=C(CNC(=S)NC(=O)c1ccco1)c1ccccc1 do in these assays?
CYP2C19 activ: inactive; PostGolgi ctrl: inactive; PostGolgi yeast: inactive; CYP2C19 inhib: inactive; CYP2C9 activ: inactive; CYP2C9 inh: inactive

Results for C=CCSc1nnc(-c2c[nH]c3ccccc23)n1CC ?
CYP2C19 activ: inactive; PostGolgi ctrl: inactive; PostGolgi yeast: inactive; CYP2C19 inhib: 79; CYP2C9 activ: inactive; CYP2C9 inh: inactive

How did COc1ccc(C2N(c3cccc(Cl)c3)C(=O)C3CCCN32)cc1 (stereo not given) do in these assays?
CYP2C19 activ: inactive; PostGolgi ctrl: inactive; PostGolgi yeast: inactive; CYP2C19 inhib: inactive; CYP2C9 activ: inactive; CYP2C9 inh: 66

Results for CCOc1ccc(N2CC(C(=O)N3CCc4ccccc4C3)CC2=O)cc1 (stereo not given) ?
CYP2C19 activ: inactive; PostGolgi ctrl: inactive; PostGolgi yeast: inactive; CYP2C19 inhib: inactive; CYP2C9 activ: inactive; CYP2C9 inh: inactive

What do the screens show for `CCc1nc2c(sc3nc(N4CCOCC4)c4c(c32)CC(C)(C)OC4)c(=O)o1`?
CYP2C19 activ: inactive; CYP2C19 inhib: inactive; CYP2C9 activ: inactive; CYP2C9 inh: 61

What do the screens show for `Cc1cc(NC(=O)CSc2nc(CCC3CCCC3)nc3ccccc23)no1`?
CYP2C19 activ: inactive; PostGolgi ctrl: inactive; PostGolgi yeast: inactive; CYP2C19 inhib: 87.4; CYP2C9 activ: inactive; CYP2C9 inh: 90.3

Results for CC(=O)N1CCN(Cc2nc3cc(NC(=O)c4ccccc4C)ccc3n2C)CC1 ?
CYP2C19 activ: inactive; PostGolgi ctrl: inactive; PostGolgi yeast: inactive; CYP2C19 inhib: inactive; CYP2C9 activ: inactive; CYP2C9 inh: inactive
